Results: PubChem BioAssay (EPA / NIEHS)
Values joined by “and” are separate entries in the source; they are usually repeats but may differ in a detail not shown here. Identical values can stand only once. Results filed as inconclusive are left out. Where a structure was tested more than once in an assay, its records may differ in their call. Active and inactive are the calls of the source. The calls were made as follows, unless noted: active = hit-call score of the fitted dose curve at least 0.9, where 1 is the maximum; inactive = score below 0.9.

What was measured:
[1] = ATG_M_06_TRANS: Attagene TRANS-FACTORIAL HepG2 Assay for M06 Transcription Factor (Internal Marker) (AID 2282983; active = hit-call score of the fitted dose curve at least 0.9, where 1 is the maximum;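 as to AC50: potency for rise in reporter mRNA above DMSO baseline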;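 as to outcome: reporter transcript level by RT-PCR then capillary electrophoresis fluorescence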); conditions: HepG2 Attagene TRANS M06 internal marker reporter
How it was run: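 Read-out: fluorescent reporter cDNA fragments resolved by capillary electrophoresis after RT-PCR and HpaI cut. Source cells were HepG2 carrying transfected multi-reporter GAL4 constructs, dosed 24 h. Increase over DMSO control analysed.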

[2] = ATG_M_32_TRANS: Attagene TRANS-FACTORIAL HepG2 Assay for M32 Transcription Factor (Internal Marker) (AID 2282984; active = hit-call score of the fitted dose curve at least 0.9, where 1 is the maximum;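 also: transcript level of a background control reporter unit measured by RT-PCR and capillary electrophoresis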); conditions: HepG2 Attagene TRANS M32 internal marker reporter
How it was run: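 Cell-based TRANS-format assay in HepG2: exogenous chimeric GAL4 reporter units transiently expressed, compounds applied 24 h. Reporter mRNA detected by RT-PCR plus capillary electrophoresis; this readout is an internal background marker.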

[3] = biological target: Nuclear respiratory factor 1 (Homo sapiens) (UniProt Q16656); test: ATG_NRF1_CIS: Attagene CIS-FACTORIAL HepG2 Assay for human Nuclear Respiratory Factor 1 (NRF1) Orphan Gene (AID 2282987); conditions: HepG2 NRF1 cis-element reporter, Attagene multiplex; actives raise or lower the signal
Sequence of Nuclear respiratory factor 1 (Homo sapiens) (Q16656 whole entry, looked up): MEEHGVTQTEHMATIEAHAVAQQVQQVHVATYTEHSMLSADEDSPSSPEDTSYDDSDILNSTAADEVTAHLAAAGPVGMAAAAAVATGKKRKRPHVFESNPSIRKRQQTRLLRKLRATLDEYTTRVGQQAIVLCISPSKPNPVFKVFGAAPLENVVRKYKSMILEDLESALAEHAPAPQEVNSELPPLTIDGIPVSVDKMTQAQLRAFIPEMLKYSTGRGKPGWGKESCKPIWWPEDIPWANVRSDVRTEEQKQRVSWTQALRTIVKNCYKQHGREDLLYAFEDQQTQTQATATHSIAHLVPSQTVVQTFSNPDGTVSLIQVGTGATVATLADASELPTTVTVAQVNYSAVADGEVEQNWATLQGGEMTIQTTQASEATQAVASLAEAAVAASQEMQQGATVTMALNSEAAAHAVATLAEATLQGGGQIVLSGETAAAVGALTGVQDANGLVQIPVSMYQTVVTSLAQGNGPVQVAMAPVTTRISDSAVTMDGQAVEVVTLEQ
How it was run: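 Endogenous factor activity was captured via cis-element-driven reporter transcripts in HepG2 cells. Following 24 h chemical treatment, transcripts were quantified by RT-PCR and capillary electrophoresis.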

[4] = ATG_NFI_CIS: Attagene CIS-FACTORIAL HepG2 Assay for human Nuclear Factor I (NFI) (AID 2282989); conditions: HepG2 cis-regulatory reporter, NFI response element transcription; actives raise or lower the signal
How it was run: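 Cells: human liver HepG2, transiently transfected with promoter-regulated reporter transcription units. Exposure 24 h. Detection: fluorescent RT-PCR products separated by capillary electrophoresis, normalised to DMSO negative control.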

[5] = biological target: Myc proto-oncogene protein (Homo sapiens) (UniProt P01106); test: ATG_Myc_CIS: Attagene CIS-FACTORIAL HepG2 Assay for human Myelocytomatosis (Myc) Proto-Oncogene Transcription Factor (AID 2282990); conditions: HepG2, Attagene cis-reporter transcription factor activity; actives raise or lower the signal
Sequence of Myc proto-oncogene protein (Homo sapiens) (P01106 whole entry, looked up): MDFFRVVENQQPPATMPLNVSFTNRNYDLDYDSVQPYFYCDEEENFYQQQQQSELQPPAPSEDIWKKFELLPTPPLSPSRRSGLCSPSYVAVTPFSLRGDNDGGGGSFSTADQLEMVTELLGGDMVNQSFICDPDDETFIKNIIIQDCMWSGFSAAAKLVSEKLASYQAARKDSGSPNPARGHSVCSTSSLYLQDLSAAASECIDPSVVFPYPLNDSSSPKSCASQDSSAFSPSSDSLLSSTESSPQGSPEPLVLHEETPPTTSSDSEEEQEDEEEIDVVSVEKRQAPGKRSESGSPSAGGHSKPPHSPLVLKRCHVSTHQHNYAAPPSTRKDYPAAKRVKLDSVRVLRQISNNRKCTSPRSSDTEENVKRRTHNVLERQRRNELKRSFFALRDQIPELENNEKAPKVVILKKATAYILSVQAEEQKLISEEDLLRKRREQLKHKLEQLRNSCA
How it was run: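 HepG2, transient MRTU transfection (cis promoters, endogenous TFs); 24 h dosing; TriZol RNA → oligo(dT) RT → PCR → 6-FAM primer extension → HpaI cut → CE. Bidirectional fit vs DMSO.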

[6] = ATG_NRF2_ARE_CIS: Attagene CIS-FACTORIAL HepG2 Assay for human Nuclear Factor Erythroid 2 Related Factor 2 (NFR2) response to Antioxidant Response Elements (ARE) (AID 2282992); conditions: HepG2 Attagene ARE/NRF2 reporter, transcription factor activity; actives raise or lower the signal;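 as to AC50: reporter mRNA level measured by RT-PCR and capillary electrophoresis fluorescence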
How it was run: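 Endogenous transcription factor activity in human liver HepG2 cells is tracked via a cis-element-driven reporter within a multiplexed set. mRNA induction is read by RT-PCR and capillary electrophoresis after 24 h, with DMSO as baseline.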

[7] = ATG_Oct_MLP_CIS: Attagene CIS-FACTORIAL HepG2 Assay for human Octamer-Binding Transcription Factor (Oct) (AID 2282993); conditions: HepG2 Attagene cis-factorial Oct reporter, mRNA; actives raise or lower the signal
How it was run: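 HepG2, transient MRTU transfection, cis promoter elements; 24 h dosing; RT-PCR/CE fluorescence read-out of reporter mRNA; fit both directions vs DMSO.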

[8] = biological target: Cellular tumor antigen p53 (Homo sapiens) (UniProt P04637); test: ATG_p53_CIS: Attagene CIS-FACTORIAL HepG2 Assay for human p53 Transcription Factor (AID 2282994); conditions: HepG2 p53 cis-element reporter, Attagene mRNA; actives raise or lower the signal
Sequence of Cellular tumor antigen p53 (Homo sapiens) (P04637 whole entry, looked up, the tested form may be a part): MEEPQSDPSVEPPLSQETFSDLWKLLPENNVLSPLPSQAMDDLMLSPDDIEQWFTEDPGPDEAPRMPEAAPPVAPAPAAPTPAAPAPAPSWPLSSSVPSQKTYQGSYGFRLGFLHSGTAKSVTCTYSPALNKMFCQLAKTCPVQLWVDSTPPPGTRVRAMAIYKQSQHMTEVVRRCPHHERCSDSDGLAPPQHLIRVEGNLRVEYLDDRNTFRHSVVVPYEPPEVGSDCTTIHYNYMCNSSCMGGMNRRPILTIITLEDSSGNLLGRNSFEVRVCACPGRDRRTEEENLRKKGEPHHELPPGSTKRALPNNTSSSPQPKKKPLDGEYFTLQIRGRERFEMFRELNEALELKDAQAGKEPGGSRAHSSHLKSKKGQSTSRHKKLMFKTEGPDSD
How it was run: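 Steps: transfect HepG2 with multiplexed cis reporter constructs; dose chemicals 24 h; extract RNA, reverse-transcribe, PCR-amplify reporter sequences; FAM-label, HpaI-digest, resolve fragments by CE. Activity fitted both directions relative to DMSO.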

[9] = biological target: Nuclear receptor subfamily 4 group A member 2 (Homo sapiens) (UniProt P43354); test: ATG_NURR1_TRANS: Attagene TRANS-FACTORIAL HepG2 Assay for human Nuclear Receptor Related Protein 1 (NURR1) (AID 2282985; active = hit-call score of the fitted dose curve at least 0.9, where 1 is the maximum); conditions: HepG2 Attagene TRANS reporter, mRNA readout
Sequence of Nuclear receptor subfamily 4 group A member 2 (Homo sapiens) (P43354 whole entry, looked up, the tested form may be a part): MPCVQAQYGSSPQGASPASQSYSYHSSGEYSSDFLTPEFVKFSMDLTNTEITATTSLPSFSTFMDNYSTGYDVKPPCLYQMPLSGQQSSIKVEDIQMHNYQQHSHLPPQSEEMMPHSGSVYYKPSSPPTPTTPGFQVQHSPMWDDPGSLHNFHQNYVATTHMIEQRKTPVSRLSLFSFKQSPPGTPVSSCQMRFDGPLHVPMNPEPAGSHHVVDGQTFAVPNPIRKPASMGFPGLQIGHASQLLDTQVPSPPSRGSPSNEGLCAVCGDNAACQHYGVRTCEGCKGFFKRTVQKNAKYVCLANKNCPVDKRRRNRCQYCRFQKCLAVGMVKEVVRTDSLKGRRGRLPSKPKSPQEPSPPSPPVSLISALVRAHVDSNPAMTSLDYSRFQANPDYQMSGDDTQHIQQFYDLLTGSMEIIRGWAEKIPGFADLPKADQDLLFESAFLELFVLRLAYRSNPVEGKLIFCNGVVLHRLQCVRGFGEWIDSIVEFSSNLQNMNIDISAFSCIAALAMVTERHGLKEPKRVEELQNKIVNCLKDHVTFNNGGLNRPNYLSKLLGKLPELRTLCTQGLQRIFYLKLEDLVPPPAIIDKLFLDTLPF
How it was run: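 Measures transcriptional activation by an exogenous NR-Gal4 chimera in transfected HepG2 liver cells. After 24 h, reporter RNA is reverse-transcribed, amplified and resolved by capillary electrophoresis; DMSO defines baseline.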

[10] = biological target: Transcriptional activator Myb (Homo sapiens) (UniProt P10242); test: ATG_Myb_CIS: Attagene CIS-FACTORIAL HepG2 Assay for human Myeloblastosis (Myb) Proto-Oncogene Transcription Factor (AID 2282986); conditions: HepG2 Attagene CIS-FACTORIAL Myb reporter transcription; actives raise or lower the signal
Sequence of Transcriptional activator Myb (Homo sapiens) (P10242 whole entry, looked up): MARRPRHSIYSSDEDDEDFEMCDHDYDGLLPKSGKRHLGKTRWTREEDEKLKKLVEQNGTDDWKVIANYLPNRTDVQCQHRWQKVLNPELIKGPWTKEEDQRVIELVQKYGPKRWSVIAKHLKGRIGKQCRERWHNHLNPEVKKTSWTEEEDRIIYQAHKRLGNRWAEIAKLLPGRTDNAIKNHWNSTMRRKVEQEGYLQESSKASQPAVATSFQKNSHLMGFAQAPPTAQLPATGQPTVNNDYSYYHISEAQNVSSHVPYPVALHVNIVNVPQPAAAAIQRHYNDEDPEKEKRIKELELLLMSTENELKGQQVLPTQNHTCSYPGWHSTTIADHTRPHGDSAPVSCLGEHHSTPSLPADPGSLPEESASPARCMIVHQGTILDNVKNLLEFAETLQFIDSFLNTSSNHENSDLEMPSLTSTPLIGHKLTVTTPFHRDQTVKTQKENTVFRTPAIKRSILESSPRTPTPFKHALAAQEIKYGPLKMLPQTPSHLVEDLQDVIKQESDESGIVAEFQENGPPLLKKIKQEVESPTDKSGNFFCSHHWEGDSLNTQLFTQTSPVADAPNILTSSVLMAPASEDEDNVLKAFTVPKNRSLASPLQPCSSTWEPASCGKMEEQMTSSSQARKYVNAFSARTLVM
How it was run: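 Multiplexed cis-reporter system in HepG2: transient transfection, 24 h treatment, mRNA readout by RT-PCR and capillary electrophoresis. Both increases and decreases are scored versus DMSO negative control.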

[11] = ATG_NF_kB_CIS: Attagene CIS-FACTORIAL HepG2 Assay for human Nuclear Factor Kappa B (NF-kB) (AID 2282991); conditions: HepG2 Attagene cis-factorial NF-kB reporter mRNA; actives raise or lower the signal
How it was run: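 After 24 h compound incubation, transfected HepG2 cells yield total RNA; reporter cDNA is PCR-amplified, end-labelled with 6-FAM, HpaI-digested and analysed on a genetic analyser. Endogenous factor activity, DMSO-referenced bidirectional fit.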

[12] = BSK_3C_TissueFactor: BioMAP Diversity Plus: 3C Assay for Tissue Factor Biomarker Activity (AID 2282997); conditions: BioMAP 3C HUVEC, tissue factor biomarker readout; actives raise or lower the signal
How it was run: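 HUVEC, 3C system, 24 h post-dose; Tissue Factor by ELISA; bidirectional fit vs DMSO baseline.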

[13] = BSK_3C_uPAR: BioMAP Diversity Plus: 3C Assay for Urokinase-type plasminogen activator receptor (uPAR) Biomarker Activity (AID 2282998); conditions: BioMAP 3C HUVEC, uPAR biomarker ELISA; actives raise or lower the signal
How it was run: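 A multiplexed primary-cell system built on human umbilical vein endothelium was used, with chemical present for 24 h before reading. Cell-surface uPAR was detected by ELISA; signal change in either direction counted against DMSO.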

[14] = BSK_3C_VCAM1: BioMAP Diversity Plus: 3C Assay for Vascular cell adhesion molecule 1 (VCAM1) Biomarker Activity (AID 2282999); conditions: BioMAP 3C HUVEC, VCAM1 ELISA, cytokine-stimulated; actives raise or lower the signal
How it was run: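 Activity fitted in both directions relative to DMSO, with ELISA measurement of the surface marker on primary HUVEC (3C) at 24 h post-treatment; parallel SRB staining (0.1% SRB, TCA-fixed, 560 nm) flagged overt cytotoxicity.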

[15] = BSK_4H_Eotaxin3: BioMAP Diversity Plus: 4H Assay for Eotaxin 3 Biomarker Activity (AID 2283000); conditions: primary human endothelial cells (HUVEC); actives raise or lower the signal;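 also: CCL26 protein level quantified by ELISA in parallel with SRB cytotoxicity check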
How it was run: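 Readout is Eotaxin-3 (CCL26) level by ELISA in primary human umbilical vein endothelial cells harvested 24 h after chemical exposure; activity fitted in both directions against DMSO control.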

[16] = biological target: human Peroxisome Proliferator-activated Receptor alpha (PPARa), PPARA (gene 5465) (UniProt Q07869); test: ATG_PPARa_TRANS: Attagene TRANS-FACTORIAL HepG2 Assay for human Peroxisome Proliferator-activated Receptor alpha (PPARa) (AID 2283001; active = hit-call score of the fitted dose curve at least 0.9, where 1 is the maximum;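 as to AC50: potency for gain of reporter signal over DMSO so agonist or activator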)
Sequence of human Peroxisome Proliferator-activated Receptor alpha (PPARa), PPARA (gene 5465) (Q07869 whole entry, looked up, the tested form may be a part): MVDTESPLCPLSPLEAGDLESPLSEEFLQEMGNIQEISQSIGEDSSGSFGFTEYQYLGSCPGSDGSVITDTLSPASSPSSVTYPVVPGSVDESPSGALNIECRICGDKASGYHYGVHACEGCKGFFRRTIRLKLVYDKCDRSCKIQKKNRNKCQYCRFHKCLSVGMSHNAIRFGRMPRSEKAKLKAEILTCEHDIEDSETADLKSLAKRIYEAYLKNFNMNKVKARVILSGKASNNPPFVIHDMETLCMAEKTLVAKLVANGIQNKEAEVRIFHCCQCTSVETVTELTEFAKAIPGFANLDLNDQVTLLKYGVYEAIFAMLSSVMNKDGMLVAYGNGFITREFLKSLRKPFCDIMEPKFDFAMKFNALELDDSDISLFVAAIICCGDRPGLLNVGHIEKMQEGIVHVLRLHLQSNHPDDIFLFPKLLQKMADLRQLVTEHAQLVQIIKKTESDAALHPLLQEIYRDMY
How it was run: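 Transfected HepG2 cells treated with test chemical for 24 h. RNA isolated, reverse-transcribed with oligo(dT), PCR-amplified, FAM-labelled and HpaI-digested. Fragments sized by capillary electrophoresis; gain-of-signal fit relative to DMSO.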

[17] = biological target: human Peroxisome Proliferator-activated Receptor delta (PPARd), PPARD (gene 5467) (UniProt Q03181); test: ATG_PPARd_TRANS: Attagene TRANS-FACTORIAL HepG2 Assay for human Peroxisome Proliferator-activated Receptor delta (PPARd) (AID 2283002; active = hit-call score of the fitted dose curve at least 0.9, where 1 is the maximum)
Sequence of human Peroxisome Proliferator-activated Receptor delta (PPARd), PPARD (gene 5467) (Q03181 whole entry, looked up, the tested form may be a part): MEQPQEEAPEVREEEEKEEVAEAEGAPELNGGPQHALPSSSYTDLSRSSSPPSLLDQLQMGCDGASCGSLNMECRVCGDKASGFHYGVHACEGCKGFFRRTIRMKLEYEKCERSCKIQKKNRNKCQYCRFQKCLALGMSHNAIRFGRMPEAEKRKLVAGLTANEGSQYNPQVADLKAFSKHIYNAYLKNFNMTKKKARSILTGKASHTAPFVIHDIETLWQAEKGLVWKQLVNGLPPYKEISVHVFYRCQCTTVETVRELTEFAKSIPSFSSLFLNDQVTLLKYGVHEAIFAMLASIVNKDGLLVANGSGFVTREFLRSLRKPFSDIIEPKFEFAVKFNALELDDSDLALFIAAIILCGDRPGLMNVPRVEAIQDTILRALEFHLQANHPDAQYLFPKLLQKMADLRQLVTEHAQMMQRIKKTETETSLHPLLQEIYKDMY
How it was run: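 Transient HepG2 transfection (multiple GAL4-UAS RTUs, chimeric receptor-Gal4); 24 h dosing; total RNA → oligo(dT) RT → PCR → 6-FAM primer extension → HpaI cut → CE. Positive direction vs DMSO.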

[18] = read-out: Intercellular Adhesion Molecule 1 (ICAM1), ICAM1 (gene 3383); test: BSK_3C_ICAM1: BioMAP Diversity Plus: 3C Assay for Intercellular Adhesion Molecule 1 (ICAM1) Biomarker Activity (AID 2283003); conditions: primary human endothelial cells (HUVEC); actives raise or lower the signal
How it was run: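 ELISA read-out of ICAM-1; HUVEC (primary human), 3C system, 24 h post-dosing; bidirectional fit vs DMSO baseline.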

[19] = biological target: human Retinoic Acid Receptor beta (RARb), RARB (gene 5915) (UniProt P10826); test: ATG_RARb_TRANS: Attagene TRANS-FACTORIAL HepG2 Assay for human Retinoic Acid Receptor beta (AID 2283004; active = hit-call score of the fitted dose curve at least 0.9, where 1 is the maximum)
How it was run: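 Readout is reporter mRNA induction: RNA reverse-transcribed, PCR-amplified, FAM-labelled, HpaI-cut and resolved by capillary electrophoresis. Transiently transfected HepG2 cells carrying exogenous NR–Gal4 chimeras were dosed for 24 h; activity fitted upward relative to DMSO.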

CN(C)P(=O)(N(C)C)N(C)C
outcome [1]: inactive | outcome [2]: inactive | outcome [3]: inactive | outcome [4]: inactive | outcome [5]: inactive | outcome [6]: inactive | outcome [7]: inactive | outcome [8]: inactive

Nc1ncc([N+](=O)[O-])s1
outcome [1]: inactive | outcome [9]: inactive | outcome [10]: inactive | outcome [3]: inactive | outcome [4]: inactive | outcome [5]: inactive | outcome [11]: inactive | AC50 [6]: 73.2 µM (active) | outcome [7]: inactive | outcome [8]: inactive | AC50 [12]: 12.2 µM (active) | outcome [13]: inactive | outcome [14]: inactive | outcome [15]: inactive | outcome [16]: inactive | outcome [17]: inactive | outcome [18]: inactive

Clc1ccc(C2(Cn3cncn3)CC(Br)CO2)c(Cl)c1 (stereo unspecified)
outcome [1]: inactive | outcome [9]: inactive | outcome [10]: inactive | AC50 [3]: 47 µM (active) | outcome [4]: inactive | outcome [11]: inactive | AC50 [6]: 26.9 µM (active) | outcome [7]: inactive | outcome [8]: inactive | outcome [17]: inactive

CCCCOCCOC(C)=O
outcome [1]: inactive | outcome [2]: inactive | outcome [3]: inactive | outcome [4]: inactive | outcome [6]: inactive | outcome [7]: inactive | outcome [8]: inactive | outcome [17]: inactive

CCCCCCCCCl
outcome [1]: inactive | outcome [9]: inactive | outcome [10]: inactive | outcome [3]: inactive | outcome [4]: inactive | outcome [11]: inactive | outcome [6]: inactive | outcome [7]: inactive | outcome [8]: inactive

C[C@H]1O[C@@H](O[C@H]2[C@@H](O)C[C@H](O[C@H]3[C@@H](O)C[C@H](O[C@H]4CC[C@@]5(C)[C@H](CC[C@@H]6[C@@H]5CC[C@]5(C)[C@@H](C7=CC(=O)OC7)CC[C@]65O)C4)O[C@@H]3C)O[C@@H]2C)C[C@H](O)[C@@H]1O
outcome [1]: inactive | outcome [9]: inactive | AC50 [10]: 0.0564 µM (active) | outcome [3]: inactive | AC50 [4]: 0.171 µM (active) | AC50 [5]: 23.9 µM (active) | outcome [11]: inactive | outcome [6]: inactive | AC50 [7]: 0.592 µM (active) | outcome [8]: inactive | AC50 [16]: 0.0564 µM (active) | outcome [17]: inactive

c1ccc(N=NNc2ccccc2)cc1
outcome [1]: inactive | AC50 [9]: 39.7 µM (active) | outcome [10]: inactive | AC50 [4]: 180 µM (active) | AC50 [5]: 168 µM (active) | AC50 [6]: 30.9 µM (active) | AC50 [7]: 117 µM (active) | outcome [8]: inactive | outcome [16]: inactive

Cc1cc(=O)[nH]o1
outcome [1]: inactive | outcome [2]: inactive | outcome [10]: inactive | outcome [4]: inactive | outcome [11]: inactive | outcome [6]: inactive | outcome [7]: inactive | outcome [8]: inactive

Nc1ccc(Cl)cc1C(=O)c1ccccc1
AC50 [1]: 160 µM (active) | outcome [2]: inactive | outcome [3]: inactive | outcome [4]: inactive | outcome [11]: inactive | outcome [6]: inactive | outcome [7]: inactive | outcome [8]: inactive | outcome [16]: inactive
